Experimental data published in PubChem BioAssay (NCATS).
Inconclusive results are not listed. The source made the active and inactive calls. The call rests on the fitted dose curve; in most records, active means well fitted curve in the direction sought with a large enough effect; inconclusive means small, poorly fitted or top-dose-only effect, or another doubt; inactive means no such curve, though single readings can be large; an effect the other way counts as inactive or inconclusive.

Assays:
[1] = Quantitative High-Throughput drug screen in 47 multiple myeloma cell lines against the NCATS MIPE library collection: FR4_PLB cell viability assay (AID 1918924; further: nearly all actives have a fitted effect of over 35% in size)
How it was run: (§1)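 Viability readout: CellTiter-Glo luminescence following 5 min room-temperature incubation with reagent. Prior exposure: 48 h, 37C, humidified 5% CO2, 500 cells per well.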

[2] = Quantitative High-Throughput drug screen in 47 multiple myeloma cell lines against the NCATS MIPE library collection: Delta47_JCRB cell viability assay (AID 1918925; further: nearly all actives have a fitted effect of over 45% in size)
How it was run: (§2)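 Steps: seed 500 cells per well; pin-transfer MIPE 4.0 library; incubate 48 h at 37C, 5% CO2, humidified; add CellTiter-Glo, 5 min room temperature; read luminescence.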

[3] = Quantitative High-Throughput drug screen in 47 multiple myeloma cell lines against the NCATS MIPE library collection: EJM_DSMZ cell viability assay (AID 1918926; further: nearly all actives have a fitted effect of over 30% in size)
How it was run: as §2

[4] = Quantitative High-Throughput drug screen in 47 multiple myeloma cell lines against the NCATS MIPE library collection: AMO1_DSMZ cell viability assay (AID 1918927; further: nearly all actives have a fitted effect of over 30% in size)
How it was run: as §2

[5] = Quantitative High-Throughput drug screen in 47 multiple myeloma cell lines against the NCATS MIPE library collection: ARD_JJKsccE7 cell viability assay (AID 1918929)
How it was run: as §2

[6] = Quantitative High-Throughput drug screen in 47 multiple myeloma cell lines against the NCATS MIPE library collection: Karpas620_DSMZ cell viability assay (AID 1918959); further: nearly all actives have a fitted effect of over 30% in size
How it was run: as §1

[7] = Quantitative High-Throughput drug screen in 47 multiple myeloma cell lines against the NCATS MIPE library collection: KMM1_JCRB cell viability assay (AID 1918960); further: nearly all actives have a fitted effect of over 30% in size;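 on viability (% of DMSO): 100% = DMSO-treated cells and 0% = medium-only wells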
How it was run: (§3)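 Here, 48 h treatment with MIPE 4.0 agents at 37 °C preceded an ATP luminescence read. Plating density was 500 cells per well.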

[8] = Quantitative High-Throughput drug screen in 47 multiple myeloma cell lines against the NCATS MIPE library collection: Karpas417_ECACC cell viability assay (AID 1918961); conditions: Karpas417 myeloma viability, CellTiter-Glo ATP luminescence, 48 h; viability (% of DMSO): at 45.8 µM (top of the series)
How it was run: (§4)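 Approved and investigational drugs from MIPE 4.0 were added by pin tool to 500 cells per well. After 48 hours at 37C, ATP-based CellTiter-Glo luminescence indicated remaining viability.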

[9] = Quantitative High-Throughput drug screen in 47 multiple myeloma cell lines against the NCATS MIPE library collection: KHM11_PLB cell viability assay (AID 1918962); further: nearly all actives have a fitted effect of over 35% in size
How it was run: as §1

[10] = Quantitative High-Throughput drug screen in 47 multiple myeloma cell lines against the NCATS MIPE library collection: JIM3_ECACC cell viability assay (AID 1918963; further: nearly all actives have a fitted effect of over 35% in size)
How it was run: as §1

[11] = Quantitative High-Throughput drug screen in 47 multiple myeloma cell lines against the NCATS MIPE library collection: JIM1_ECACC cell viability assay (AID 1918964)
How it was run: as §2

[12] = Quantitative High-Throughput drug screen in 47 multiple myeloma cell lines against the NCATS MIPE library collection: INA6_PLB cell viability assay (AID 1918965; further: nearly all actives have a fitted effect of over 55% in size)
How it was run: as §4

[13] = Quantitative High-Throughput drug screen in 47 multiple myeloma cell lines against the NCATS MIPE library collection: JJN3_DSMZ cell viability assay (AID 1918966; further: nearly all actives have a fitted effect of over 50% in size)
How it was run: as §2

[14] = Quantitative High-Throughput drug screen in 47 multiple myeloma cell lines against the NCATS MIPE library collection: H1112_PLB cell viability assay (AID 1918967; further: nearly all actives have a fitted effect of over 30% in size)
How it was run: as §2

[15] = Quantitative High-Throughput drug screen in 47 multiple myeloma cell lines against the NCATS MIPE library collection: KMS27_JCRB cell viability assay (AID 1918970); further: nearly all actives have a fitted effect of over 30% in size
How it was run: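 ATP-based viability (CellTiter-Glo luminescence) is measured in cells treated 48 h with approved and investigational drugs at 37 °C. Controls are DMSO-only wells for full viability and media-only wells for none.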

[16] = Quantitative High-Throughput drug screen in 47 multiple myeloma cell lines against the NCATS MIPE library collection: KMS12BM_JCRB cell viability assay (AID 1918971); further: nearly all actives have a fitted effect of over 35% in size
How it was run: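 We plated 500 myeloma cells per well, pinned in MIPE 4.0 compounds, and incubated for 48 hours at 37C. ATP was then quantified with CellTiter-Glo, with DMSO and media-only wells defining 100% and 0%.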

[17] = Quantitative High-Throughput drug screen in 47 multiple myeloma cell lines against the NCATS MIPE library collection: KMS12PE_JCRB cell viability assay (AID 1918972); further: nearly all actives have a fitted effect of over 30% in size
How it was run: as §4

[18] = Quantitative High-Throughput drug screen in 47 multiple myeloma cell lines against the NCATS MIPE library collection: ARP1_JJKsccF8 cell viability assay (AID 1918928; further: nearly all actives have a fitted effect of over 40% in size)
How it was run: as §3

[19] = Quantitative High-Throughput drug screen in 47 multiple myeloma cell lines against the NCATS MIPE library collection: Karpas25_ECACC cell viability assay (AID 1918968; further: nearly all actives have a fitted effect of over 35% in size)
How it was run: as §2
Potency means the concentration at half of the fitted maximal effect.

O=C(CCCCCCNC(=O)c1cnc(N(c2ccccc2)c2ccccc2)nc1)NO
active: Potency [1] 2.96 µM | Potency [2] 3.32 µM | Potency [3] 13.2 µM | Potency [4] 4.69 µM | Potency [5] 4.69 µM | Potency [6] 5.9 µM | Potency [7] 4.18 µM | Potency [8] 0.59 µM | Potency [9] 10.5 µM | Potency [10] 16.6 µM | Potency [11] 4.69 µM | Potency [12] 2.64 µM | Potency [13] 4.18 µM | Potency [14] 13.2 µM | Potency [15] 5.26 µM | Potency [16] 2.96 µM | Potency [17] 5.9 µM

COCCn1c2c([n+](Cc3cnccn3)c1C)C(=O)c1ccccc1C2=O
active: Potency [1] 0.0105 µM | Potency [2] 0.0166 µM | Potency [3] 0.0074 µM | Potency [4] 0.0526 µM | Potency [18] 0.0118 µM | Potency [9] 0.0296 µM | Potency [10] 0.0264 µM | Potency [13] 0.0023 µM | Potency [14] 0.0526 µM | Potency [16] 0.0418 µM

COC(=O)C1=C(C)NC(C)=C(C(=O)OCCN2CCN(C(c3ccccc3)c3ccccc3)CC2)C1c1cccc([N+](=O)[O-])c1 (stereo not given)
inactive: Potency [1] | Potency [2] | Potency [3] | Potency [4] | Potency [6] | Potency [7] | Potency [9] | Potency [10] | Potency [12] | Potency [14] | Potency [19] | Potency [15] | Potency [17]

COc1ccc(CC2c3cc(OC)c(OC)cc3CC[N+]2(C)CCC(=O)OCCCCCOC(=O)CC[N+]2(C)CCc3cc(OC)c(OC)cc3C2Cc2ccc(OC)c(OC)c2)cc1OC (stereo not given)
inactive: viability (% of DMSO control) [1] 122% [at 5.15 µM] | viability, % of control [3] 94.3% [at 5.15 µM] | viability, % of DMSO [4] 97.7% [at 5.15 µM] | viability [5] 97.8% [at 5.15 µM] | viability (% of DMSO) [6] 107% [at 5.15 µM] | viability (% of DMSO) [7] 84% [at 5.15 µM] | viability, % of DMSO control [9] 95.7% [at 5.15 µM] | viability, percent of control [10] 105% [at 5.15 µM] | viability (% of DMSO) [11] 83.6% [at 5.15 µM] | viability [14] 104% [at 5.15 µM] | viability (% of control) [19] 100% [at 5.15 µM] | viability (% of DMSO) [15] 108% [at 5.15 µM] | viability, % of DMSO [16] 113% [at 5.15 µM]
active: Potency [2] 3.28 µM

CC(C)(C)c1cnc(CSc2cnc(NC(=O)C3CCNCC3)s2)o1
active: Potency [1] 0.0935 µM | Potency [2] 0.264 µM | Potency [3] 0.105 µM | Potency [4] 1.48 µM | Potency [18] 0.209 µM | Potency [5] 0.235 µM | Potency [6] 0.372 µM | Potency [7] 0.187 µM | Potency [8] 0.132 µM | Potency [9] 0.0743 µM | Potency [10] 0.235 µM | Potency [11] 0.0743 µM | Potency [12] 0.235 µM | Potency [13] 0.0833 µM | Potency [14] 0.469 µM | Potency [19] 0.209 µM | Potency [15] 0.209 µM | Potency [16] 0.132 µM | Potency [17] 0.526 µM

O=C(NCCS(=O)(=O)c1ccc(C(F)(F)F)cn1)c1ccc(Cl)cc1
active: Potency [8] 0.0235 µM | Potency [16] 0.0235 µM
inactive: Potency [1] | Potency [2] | Potency [3] | Potency [4] | Potency [18] | Potency [5] | Potency [6] | Potency [7] | Potency [9] | Potency [10] | Potency [12] | Potency [13] | Potency [14] | Potency [19] | Potency [17]

C=C1C(=CC=C2CCC[C@]3(C)[C@@H]([C@H](C)C=C[C@H](C)C(C)C)CC[C@@H]23)C[C@@H](O)C[C@@H]1O
active: Potency [1] 5.9 µM | Potency [2] 8.33 µM | Potency [3] 0.59 µM | Potency [4] 0.235 µM | Potency [18] 1.66 µM | Potency [5] 0.332 µM | Potency [6] 1.48 µM | Potency [7] 0.469 µM | Potency [8] 0.118 µM | Potency [10] 7.43 µM | Potency [11] 0.526 µM | Potency [12] 1.48 µM | Potency [14] 2.35 µM | Potency [19] 0.935 µM | Potency [15] 0.118 µM | Potency [16] 1.87 µM | Potency [17] 0.662 µM

CC(=O)OCCN1C(=O)c2c(C)nc3ccc(S(=O)(=O)N4CCOCC4)cc3c2C1=O
inactive: Potency [1] | Potency [2] | Potency [3] | Potency [4] | Potency [18] | Potency [5] | Potency [6] | Potency [7] | Potency [10] | Potency [11] | Potency [12] | Potency [19] | Potency [16] | Potency [17]
active: viability (% of DMSO) [8] 109%

CC=C1NC(=O)[C@H]2CSSCCC=C[C@H](CC(=O)N[C@H](C(C)C)C(=O)N2)OC(=O)[C@H](C(C)C)NC1=O
active: Potency [1] 0.0105 µM | Potency [2] 0.0166 µM | Potency [3] 0.0296 µM | Potency [4] 0.0148 µM | Potency [5] 0.0118 µM | Potency [6] 0.0264 µM | Potency [7] 0.0074 µM | Potency [9] 0.0166 µM | Potency [10] 0.0469 µM | Potency [11] 0.0093 µM | Potency [12] 0.0132 µM | Potency [13] 0.0418 µM | Potency [14] 0.0372 µM | Potency [19] 0.0148 µM | Potency [15] 0.001 µM | Potency [16] 0.0105 µM

CCN(CC)CCCCNc1ncc2cc(-c3cc(OC)cc(OC)c3)c(NC(=O)NC(C)(C)C)nc2n1
active: Potency [1] 20.9 µM | Potency [2] 9.35 µM | Potency [3] 23.5 µM | Potency [4] 26.4 µM | Potency [18] 23.5 µM | Potency [5] 23.5 µM | Potency [6] 26.4 µM | Potency [7] 18.7 µM | Potency [9] 9.35 µM | Potency [10] 23.5 µM | Potency [11] 20.9 µM | Potency [12] 16.6 µM | Potency [14] 23.5 µM | Potency [19] 10.5 µM | Potency [15] 16.6 µM | Potency [16] 18.7 µM | Potency [17] 16.6 µM
